Results on 7 molecules are retold here after ChEMBL document CHEMBL1961873, “Compounds: GSK PKIS; Assays: Nanosyn kinase panel” (2012).

Assay [1] concerns the target T1, Tyrosine-protein kinase receptor TYRO3 (Homo sapiens) (UniProt Q06418).
T1 sequence (whole entry): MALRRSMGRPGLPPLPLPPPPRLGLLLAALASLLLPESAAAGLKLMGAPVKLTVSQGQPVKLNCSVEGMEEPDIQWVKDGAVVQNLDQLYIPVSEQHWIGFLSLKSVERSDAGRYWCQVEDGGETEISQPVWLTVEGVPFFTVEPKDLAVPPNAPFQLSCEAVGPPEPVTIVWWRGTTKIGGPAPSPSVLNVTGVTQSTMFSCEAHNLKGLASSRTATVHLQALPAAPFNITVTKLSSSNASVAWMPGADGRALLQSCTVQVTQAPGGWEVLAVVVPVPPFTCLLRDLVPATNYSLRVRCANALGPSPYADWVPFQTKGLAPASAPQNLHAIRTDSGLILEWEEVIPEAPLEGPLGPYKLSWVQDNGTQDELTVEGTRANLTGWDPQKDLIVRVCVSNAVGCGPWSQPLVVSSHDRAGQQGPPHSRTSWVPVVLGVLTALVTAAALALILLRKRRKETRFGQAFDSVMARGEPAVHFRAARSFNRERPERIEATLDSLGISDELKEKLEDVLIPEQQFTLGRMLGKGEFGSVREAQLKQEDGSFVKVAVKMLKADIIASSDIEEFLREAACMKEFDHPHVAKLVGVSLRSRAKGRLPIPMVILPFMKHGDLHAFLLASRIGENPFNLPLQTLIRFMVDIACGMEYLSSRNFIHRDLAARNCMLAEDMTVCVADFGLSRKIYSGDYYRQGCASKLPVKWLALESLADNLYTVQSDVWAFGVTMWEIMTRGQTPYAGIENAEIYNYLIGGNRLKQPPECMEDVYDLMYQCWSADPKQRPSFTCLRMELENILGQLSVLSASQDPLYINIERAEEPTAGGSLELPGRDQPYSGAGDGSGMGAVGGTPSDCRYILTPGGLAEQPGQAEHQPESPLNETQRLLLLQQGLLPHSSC
To be noted: at 1 µM.

Assay [2] addresses Tyrosine-protein kinase Yes (Homo sapiens) (UniProt P07947). To be noted: at 0.1 µM.
Assay [3] shares this target. To be noted: at 1 µM.
In assay [4] the target is T2, Tyrosine-protein kinase ZAP-70 (Homo sapiens) (UniProt P43403).
T2 sequence (whole entry): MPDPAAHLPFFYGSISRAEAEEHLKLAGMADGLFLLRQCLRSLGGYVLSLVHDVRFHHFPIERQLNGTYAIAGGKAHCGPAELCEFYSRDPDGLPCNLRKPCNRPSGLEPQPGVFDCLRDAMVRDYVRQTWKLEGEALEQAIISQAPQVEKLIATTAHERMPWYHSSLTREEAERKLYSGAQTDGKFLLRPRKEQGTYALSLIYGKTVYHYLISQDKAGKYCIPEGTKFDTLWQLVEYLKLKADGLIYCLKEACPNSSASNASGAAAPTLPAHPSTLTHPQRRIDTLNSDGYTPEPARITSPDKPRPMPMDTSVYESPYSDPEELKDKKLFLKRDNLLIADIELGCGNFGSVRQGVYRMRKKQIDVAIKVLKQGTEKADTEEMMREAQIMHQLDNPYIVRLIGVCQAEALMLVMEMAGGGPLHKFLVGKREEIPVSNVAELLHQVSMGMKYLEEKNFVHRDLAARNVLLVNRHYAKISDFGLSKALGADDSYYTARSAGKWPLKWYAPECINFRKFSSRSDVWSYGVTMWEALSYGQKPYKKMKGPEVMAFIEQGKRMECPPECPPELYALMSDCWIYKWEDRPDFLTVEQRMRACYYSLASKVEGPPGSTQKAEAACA
To be noted: at 0.1 µM.

Assay [5] deals with T2, Tyrosine-protein kinase ZAP-70 (Homo sapiens). To be noted: at 1 µM.
In assay [6] the target is Serine/threonine-protein kinase B-raf (Homo sapiens) (UniProt P15056). To be noted: at 0.1 µM.
Serine/threonine-protein kinase B-raf (Homo sapiens), sequence (P15056 whole entry): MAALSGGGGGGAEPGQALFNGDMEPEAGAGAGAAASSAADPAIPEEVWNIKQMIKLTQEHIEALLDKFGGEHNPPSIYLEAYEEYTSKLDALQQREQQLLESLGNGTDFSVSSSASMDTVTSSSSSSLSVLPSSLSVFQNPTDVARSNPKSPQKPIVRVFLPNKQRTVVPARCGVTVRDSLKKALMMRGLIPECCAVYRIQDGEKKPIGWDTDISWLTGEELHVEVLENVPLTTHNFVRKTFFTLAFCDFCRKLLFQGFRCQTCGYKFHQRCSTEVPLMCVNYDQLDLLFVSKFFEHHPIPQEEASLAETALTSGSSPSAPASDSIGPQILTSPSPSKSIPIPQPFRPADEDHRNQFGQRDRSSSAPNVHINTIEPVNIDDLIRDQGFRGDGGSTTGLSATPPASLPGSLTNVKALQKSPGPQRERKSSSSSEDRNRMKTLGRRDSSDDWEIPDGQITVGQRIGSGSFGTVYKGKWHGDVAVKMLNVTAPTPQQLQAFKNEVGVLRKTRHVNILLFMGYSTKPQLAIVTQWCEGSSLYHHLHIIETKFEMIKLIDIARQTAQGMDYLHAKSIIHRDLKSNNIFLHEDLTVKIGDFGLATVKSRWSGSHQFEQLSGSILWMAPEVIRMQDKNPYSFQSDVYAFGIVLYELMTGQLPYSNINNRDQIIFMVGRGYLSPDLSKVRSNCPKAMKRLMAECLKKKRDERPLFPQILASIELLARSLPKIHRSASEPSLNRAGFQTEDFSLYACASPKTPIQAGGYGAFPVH
Assay [7] shares this target. To be noted: at 1 µM.
The test system of assay [8] is Serine/threonine-protein kinase B-raf (Homo sapiens), P15056 [V600E]. To be noted: at 0.1 µM.
Serine/threonine-protein kinase B-raf (Homo sapiens), P15056 [V600E], sequence (P15056 whole entry V600E): as the sequence (P15056 whole entry) above, with V600E counted along it
For assay [9] the test system is unchanged. To be noted: at 1 µM.
Assay [10] has as its target RAF proto-oncogene serine/threonine-protein kinase (Homo sapiens) (UniProt P04049). To be noted: at 0.1 µM.
For assay [11] the target is unchanged. To be noted: at 1 µM.
For assay [12], the target named is T3, Interleukin-1 receptor-associated kinase 4 (Homo sapiens) (UniProt Q9NWZ3).
T3 sequence (whole entry): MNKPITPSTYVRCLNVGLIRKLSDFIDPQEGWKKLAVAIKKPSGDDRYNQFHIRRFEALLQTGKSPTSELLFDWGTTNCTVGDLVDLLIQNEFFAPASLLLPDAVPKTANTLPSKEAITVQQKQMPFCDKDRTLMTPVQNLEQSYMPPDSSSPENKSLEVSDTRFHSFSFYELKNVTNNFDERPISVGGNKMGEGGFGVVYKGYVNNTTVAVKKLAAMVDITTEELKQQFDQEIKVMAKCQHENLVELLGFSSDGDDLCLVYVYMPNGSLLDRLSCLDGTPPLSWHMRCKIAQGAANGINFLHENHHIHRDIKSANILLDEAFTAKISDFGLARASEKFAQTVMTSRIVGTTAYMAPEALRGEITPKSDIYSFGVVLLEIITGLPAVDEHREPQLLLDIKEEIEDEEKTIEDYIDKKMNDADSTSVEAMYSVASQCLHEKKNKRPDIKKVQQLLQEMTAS
To be noted: at 0.1 µM.

Assay [13] deals with T3, Interleukin-1 receptor-associated kinase 4 (Homo sapiens). To be noted: at 1 µM.
Assay [14] addresses Leucine-rich repeat serine/threonine-protein kinase 2 (Homo sapiens) (UniProt Q5S007). To be noted: at 0.1 µM.
The target is the same in assay [15]. To be noted: at 1 µM.
Assay [16] has as its system Leucine-rich repeat serine/threonine-protein kinase 2 (Homo sapiens), Q5S007 [G2019S]. To be noted: at 0.1 µM.
Assay [17] has the same test system. To be noted: at 1 µM.

Leucine-rich repeat serine/threonine-protein kinase 2 (Homo sapiens), sequence (Q5S007 whole entry): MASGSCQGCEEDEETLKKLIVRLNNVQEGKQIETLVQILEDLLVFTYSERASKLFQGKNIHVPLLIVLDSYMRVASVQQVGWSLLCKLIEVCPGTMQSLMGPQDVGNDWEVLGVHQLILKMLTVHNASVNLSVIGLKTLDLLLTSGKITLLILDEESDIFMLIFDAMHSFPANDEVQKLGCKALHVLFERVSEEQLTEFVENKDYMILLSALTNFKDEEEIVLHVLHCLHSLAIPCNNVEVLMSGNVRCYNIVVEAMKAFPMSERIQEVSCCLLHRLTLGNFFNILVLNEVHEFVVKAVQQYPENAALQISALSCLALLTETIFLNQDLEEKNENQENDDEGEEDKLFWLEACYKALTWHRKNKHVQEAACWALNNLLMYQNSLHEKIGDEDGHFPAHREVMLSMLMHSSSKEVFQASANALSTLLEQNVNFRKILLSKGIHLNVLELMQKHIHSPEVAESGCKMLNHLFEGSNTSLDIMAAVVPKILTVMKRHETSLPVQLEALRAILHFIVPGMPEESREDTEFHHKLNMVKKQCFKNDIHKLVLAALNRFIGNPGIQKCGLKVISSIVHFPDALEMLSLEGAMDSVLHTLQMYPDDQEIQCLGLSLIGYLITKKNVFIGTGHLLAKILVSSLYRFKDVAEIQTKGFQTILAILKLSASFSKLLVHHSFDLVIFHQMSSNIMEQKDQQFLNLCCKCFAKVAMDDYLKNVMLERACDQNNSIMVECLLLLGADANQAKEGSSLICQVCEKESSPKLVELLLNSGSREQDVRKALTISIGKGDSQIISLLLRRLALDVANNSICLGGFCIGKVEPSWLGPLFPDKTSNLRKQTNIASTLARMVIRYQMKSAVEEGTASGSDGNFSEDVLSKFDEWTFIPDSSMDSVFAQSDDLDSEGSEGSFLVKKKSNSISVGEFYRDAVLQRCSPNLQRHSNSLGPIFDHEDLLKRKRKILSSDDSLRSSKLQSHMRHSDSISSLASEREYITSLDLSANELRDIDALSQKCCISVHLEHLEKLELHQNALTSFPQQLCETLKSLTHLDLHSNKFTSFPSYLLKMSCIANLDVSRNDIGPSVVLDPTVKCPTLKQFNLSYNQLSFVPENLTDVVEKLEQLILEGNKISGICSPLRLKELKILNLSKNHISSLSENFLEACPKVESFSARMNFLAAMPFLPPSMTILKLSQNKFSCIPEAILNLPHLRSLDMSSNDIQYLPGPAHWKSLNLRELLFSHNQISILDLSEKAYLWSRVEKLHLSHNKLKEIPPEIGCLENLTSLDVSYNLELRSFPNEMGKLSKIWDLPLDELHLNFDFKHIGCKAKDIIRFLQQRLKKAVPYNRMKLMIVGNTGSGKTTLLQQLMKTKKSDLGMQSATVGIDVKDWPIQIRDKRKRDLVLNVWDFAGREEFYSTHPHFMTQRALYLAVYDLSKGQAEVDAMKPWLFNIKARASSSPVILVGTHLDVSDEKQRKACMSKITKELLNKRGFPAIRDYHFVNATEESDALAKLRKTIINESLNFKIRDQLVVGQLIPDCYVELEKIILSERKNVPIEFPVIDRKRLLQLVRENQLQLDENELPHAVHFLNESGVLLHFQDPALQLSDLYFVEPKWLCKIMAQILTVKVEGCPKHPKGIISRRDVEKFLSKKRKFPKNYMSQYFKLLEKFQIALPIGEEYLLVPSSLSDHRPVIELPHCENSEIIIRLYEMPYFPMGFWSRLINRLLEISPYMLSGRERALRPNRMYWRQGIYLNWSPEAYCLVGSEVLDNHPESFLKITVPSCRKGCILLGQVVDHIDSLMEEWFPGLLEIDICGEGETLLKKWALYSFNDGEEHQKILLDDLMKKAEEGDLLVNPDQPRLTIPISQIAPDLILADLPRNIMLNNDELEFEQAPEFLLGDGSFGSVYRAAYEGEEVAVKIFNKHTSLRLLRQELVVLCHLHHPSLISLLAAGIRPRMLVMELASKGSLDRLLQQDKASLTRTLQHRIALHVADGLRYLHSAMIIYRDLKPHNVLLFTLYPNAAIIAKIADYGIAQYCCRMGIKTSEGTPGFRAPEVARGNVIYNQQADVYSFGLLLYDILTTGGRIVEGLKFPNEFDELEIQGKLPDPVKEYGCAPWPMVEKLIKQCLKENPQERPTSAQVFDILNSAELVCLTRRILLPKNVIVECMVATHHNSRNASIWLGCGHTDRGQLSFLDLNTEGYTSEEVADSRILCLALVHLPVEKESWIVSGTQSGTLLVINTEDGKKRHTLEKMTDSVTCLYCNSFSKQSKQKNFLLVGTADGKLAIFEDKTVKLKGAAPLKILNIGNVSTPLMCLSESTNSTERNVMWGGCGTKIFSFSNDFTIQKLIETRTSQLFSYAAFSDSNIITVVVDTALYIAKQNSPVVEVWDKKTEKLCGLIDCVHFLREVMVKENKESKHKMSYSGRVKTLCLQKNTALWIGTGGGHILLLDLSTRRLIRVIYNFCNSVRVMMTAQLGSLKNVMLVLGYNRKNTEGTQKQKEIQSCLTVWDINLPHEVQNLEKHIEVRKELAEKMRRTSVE
RAF proto-oncogene serine/threonine-protein kinase (Homo sapiens), sequence (P04049 whole entry): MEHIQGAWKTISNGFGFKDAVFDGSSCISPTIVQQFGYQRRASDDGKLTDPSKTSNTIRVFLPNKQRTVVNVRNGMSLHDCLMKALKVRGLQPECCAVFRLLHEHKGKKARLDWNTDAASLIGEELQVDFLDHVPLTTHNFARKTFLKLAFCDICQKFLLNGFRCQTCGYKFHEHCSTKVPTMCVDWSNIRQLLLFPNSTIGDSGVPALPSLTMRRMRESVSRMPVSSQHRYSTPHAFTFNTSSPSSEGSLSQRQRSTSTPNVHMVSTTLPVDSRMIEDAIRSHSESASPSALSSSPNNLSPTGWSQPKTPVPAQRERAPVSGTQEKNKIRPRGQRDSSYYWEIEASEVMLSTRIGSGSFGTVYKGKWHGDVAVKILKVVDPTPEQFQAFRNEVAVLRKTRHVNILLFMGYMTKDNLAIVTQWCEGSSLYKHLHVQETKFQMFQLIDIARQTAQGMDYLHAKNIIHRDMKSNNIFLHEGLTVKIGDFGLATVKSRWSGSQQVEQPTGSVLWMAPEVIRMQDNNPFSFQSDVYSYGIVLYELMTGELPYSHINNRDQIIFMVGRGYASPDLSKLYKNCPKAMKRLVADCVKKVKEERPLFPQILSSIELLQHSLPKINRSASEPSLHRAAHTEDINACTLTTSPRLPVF
Tyrosine-protein kinase Yes (Homo sapiens), sequence (P07947 2-543 limits assumed): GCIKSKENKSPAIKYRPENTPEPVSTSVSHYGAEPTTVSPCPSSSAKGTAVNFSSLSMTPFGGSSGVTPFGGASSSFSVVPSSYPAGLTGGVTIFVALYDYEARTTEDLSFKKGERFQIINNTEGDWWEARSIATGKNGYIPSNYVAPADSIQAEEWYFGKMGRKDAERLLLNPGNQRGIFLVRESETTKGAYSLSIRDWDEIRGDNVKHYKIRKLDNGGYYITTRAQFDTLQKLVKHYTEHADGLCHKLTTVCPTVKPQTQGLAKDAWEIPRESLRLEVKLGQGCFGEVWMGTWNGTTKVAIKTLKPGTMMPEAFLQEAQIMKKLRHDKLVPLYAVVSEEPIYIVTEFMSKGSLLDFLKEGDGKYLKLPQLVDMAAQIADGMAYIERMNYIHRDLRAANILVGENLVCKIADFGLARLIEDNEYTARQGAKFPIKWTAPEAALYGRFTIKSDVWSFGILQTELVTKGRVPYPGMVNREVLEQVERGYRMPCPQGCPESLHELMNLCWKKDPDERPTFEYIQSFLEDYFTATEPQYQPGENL
Leucine-rich repeat serine/threonine-protein kinase 2 (Homo sapiens), Q5S007 [G2019S], sequence (Q5S007 whole entry G2019S): as the sequence (Q5S007 whole entry) above, with G2019S counted along it

For the molecule `O=C(Nc1n[nH]c2nc(-c3ccco3)c(Br)cc12)C1CC1`, the inhibition was determined as 4.49% in assay [1]; 4.26% in [2]; 13.8% in assay [3]; 1.19% in [4]; 3.08% in assay [5]; 5.54% in assay [6]. For the same molecule, the inhibition in assay [7] was found to be 5.7%; in assay [8], 6.02%; in [9] it was 5.23%; in assay [10], 1.52%; in assay [11], 2.37%; in assay [12] it was 5.57%. Further, the inhibition amounted to 1.08% in assay [13]; 2.41% in [14]; 2.93% in assay [15]; 2.74% in assay [16]; 6.98% in [17].

Turning to `CCn1c(-c2nonc2N)nc2cncc(C(=O)N3CC[C@H](N)C3)c21`, the inhibition is 6.78% in [1]; 1.84% in [2]; 5.96% in assay [3]; -1.89% in assay [4]; -1.69% in assay [5]; 6.39% in assay [6]. For the same molecule, the inhibition in [7] amounted to 7.03%; in assay [8], 7.1%; in assay [9], 6.82%; in [10], 12.6%; in assay [11], 3.85%; in assay [12] it was 2.88%. Further, the inhibition in assay [13] is 2.25%; in assay [14], 4.57%; in assay [15] it was 14.5%; in assay [16] it was 7.16%; in [17], 29.5%.

On to `CC1=C(C(=O)Nc2ccc3[nH]ncc3c2)C(c2ccc(Cl)c(Cl)c2)CC(=O)N1` (stereo not drawn), for which the inhibition in [1] stood at 1.34%; in [2] it was 4.16%; in assay [3] it was 20%; in [4], 0.71%; in assay [5], 2.3%; in assay [6], 5.79%. Further, the inhibition in [7] was 31.6%; in [8] it was 6.48%; in assay [9], 31.4%; in assay [10], 4.61%; in assay [11], 2.44%; in assay [12], -3.53%. Besides, the inhibition was found to be 0.93% in assay [13]; 2.44% in assay [14]; 4.77% in assay [15]; 0.95% in assay [16]; 8.99% in [17].

With `Cc1ccc(C(=O)NC2CCCCC2)cc1-c1ccc(C(=O)NCC2CC2)cc1`, the inhibition in assay [1] is -0.08%; in assay [2] it was 1.31%; in assay [3] it was 1.09%; in assay [4], 2.48%; in assay [5], 6.15%; in assay [6], 3.92%. For the same molecule, the inhibition was 3.21% in [7]; 3.15% in [8]; 3.03% in assay [9]; 4.27% in assay [10]; 0.13% in [11]; -1.27% in assay [12]. In addition, the inhibition came to 1.67% in assay [13]; 6.21% in [14]; 6.84% in assay [15]; 3.47% in assay [16]; 3.31% in assay [17].

For the molecule `COC(=O)Nc1nc2cc(Oc3cccc(NC(=O)Nc4cc(C(F)(F)F)ccc4F)c3)ccc2[nH]1`, the inhibition in assay [1] is -0.81%; in assay [2], 0.2%; in assay [3], 3.07%; in [4], 0.93%; in assay [5] it was 1.74%; in assay [6] it was -0.27%. Besides, the inhibition is 4.25% in [7]; 0.34% in assay [8]; 6.29% in [9]; -0.45% in assay [10]; 3.51% in [12]; -0.12% in assay [13]. Moreover, the inhibition in assay [14] amounted to 0.62%; in assay [15], 1.81%; in assay [16], 2.19%; in assay [17] it was 4.67%.

Turning to `CC(=O)Nc1cccc(C#Cc2cncnc2Nc2ccc(OCc3cccc(F)c3)c(Cl)c2)n1`, the inhibition in assay [1] is 1.63%; in assay [2], 4.46%; in assay [3], 10.7%; in assay [4] it was 2.6%; in assay [5], -0.49%; in assay [6] it was -1.65%. The inhibition in assay [7] is -3.08%; in assay [8], -2.42%; in assay [9], -2.04%; in [10] it was 0.47%; in assay [11] it was -2.95%; in [12] it was -0.61%. The inhibition in assay [13] is -0.89%; in [14] it was 3.07%; in [15], 4.78%; in assay [16], 2.03%; in assay [17], 5%.

`CC1=C(C(=O)Nc2ccc3[nH]ncc3c2)C(c2ccc3ccccc3c2)CC(=O)N1` (stereo not drawn): the inhibition in assay [1] was determined as 6.2%; in [2] it was 16.6%; in [3] it was 62.9%; in assay [4] it was 3.08%; in assay [5], 2.98%; in assay [6], 8.21%. Further, the inhibition in assay [7] was found to be 43.5%; in assay [8], 8.51%; in assay [9] it was 45.2%; in [10] it was 1.05%; in [11] it was 1.65%; in [12] it was 3.06%. The inhibition is 0.83% in assay [13]; 4.73% in [14]; 10.1% in [15]; 6.31% in [16]; 25% in assay [17].
